Among the data in PubChem BioAssay (NCI) are growth values, retold here.

Compounds without any hit were thinned out: in the full panel of roughly 83,000, 20% have a hit.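 The test compound was applied at a single concentration to cells in 96-well plates for 48 hours, and percent growth was recorded.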 Values without a mark were called inactive. Active and inactive are the calls of the source. Rule for the calls: active = growth percent below 10; inactive = the rest.

Holding throughout (test): NCI-60 one-dose screen, 48 h (100 = growth as untreated, 0 = no growth, -100 = all killed)
Common to all, as to conditions: 10 µM unless noted

For test [1], the system named is SK-MEL-2 melanoma.
Test [2] concerns EKVX NSCLC.
Test [3] has as its system SN12C renal.
In test [4] the test system is UO-31 renal.
Test [5] concerns TK-10 renal.
In test [6] the test system is ACHN renal.
For test [7], the system named is CAKI-1 renal.
The test system of test [8] is A498 renal.
Test [9] relates to CCRF-CEM leukemia.
Test [10] has as its system MOLT-4 leukemia.
In test [11] the test system is SR leukemia.
Test [12] deals with RPMI-8226 leukemia.
Test [13] concerns OVCAR-8 ovarian.
Test [14] relates to OVCAR-5 ovarian.
The subject of test [15] is OVCAR-4 ovarian.
Test [16] has as its system SK-OV-3 ovarian.
Test [17] has as its system IGROV1 ovarian.
The test system of test [18] is OVCAR-3 ovarian.
Test [19] relates to HS 578T breast.
The test system of test [20] is NCI/ADR-RES ovarian.

On to `COc1ccc(S(=O)(=O)NCCCNc2cc(-c3c(-c4cccc(OC)c4)nc4sccn34)ccn2)cc1`, for which the growth in [1] was 53.3%; in [2], 48.4%; in test [3], 36%; in test [4] it was 18%; in [5], 73.4%; in test [6], 33.2%. Further, the growth is 32% in [7]; 36.7% in [8]; 26.5% in [9]; 19.2% in test [10]; 43.5% in test [11]; 13.1% in [12]. The growth in [13] was 38.5%; in test [14], 86.3%; in test [15], 36.4%; in [16], 73.4%; in test [17] it was 51.8%; in [18], 52.1%. In addition, the growth in [19] was 62.9%; in [20] it was 32.5%.

For the compound `O=C1c2cc3c(cc2-c2c1c1cc(Cl)c(Cl)cc1c(=O)n2CCCn1ccnc1)OCO3`, the growth is 22.7% in test [1]; 35.7% in [2]; -4.67% (active) in test [3]; 1.1% (active) in [4]; 34.3% in test [5]; -6.04% (active) in test [6]. For the same compound, the growth was 11.9% in test [7]; -29.9% (active) in test [8]; 2.94% (active) in test [9]; -24.9% (active) in test [10]; -13.4% (active) in test [11]; -0.183% (active) in [12]. For the same compound, the growth is 8.55% (active) in test [13]; 25.9% in [14]; 30.1% in test [15]; -3.8% (active) in test [16]; 24.4% in [17]; 5.18% (active) in test [18]. For the same compound, the growth in test [19] is 66.7%; in test [20] it was 4.47% (active).

On to `N#Cc1c(N)nc(N)nc1Nc1ccc(Br)cc1`, for which the growth was 91.1% in test [1]; 44.1% in [2]; 85.1% in test [3]; 65.6% in test [4]; 125% in [5]; 89% in [6]. Besides, the growth is 80.1% in test [7]; 106% in test [8]; 61.1% in test [9]; 76.5% in [10]; 102% in test [11]; 97% in test [12]. In addition, the growth was 101% in test [13]; 115% in [14]; 94.5% in [15]; 108% in test [16]; 47% in [17]; 97.6% in test [18]. Moreover, the growth was 70.1% in [19] and 104% in test [20].

For the compound `O=C1O[C@H]([C@H](O)CO)C(O)=C1O`, the growth was 104% in test [1]; 110% in [2]; 104% in test [3]; 99.8% in test [4]; 104% in test [5]; 93.9% in test [6]. Moreover, the growth was 87.1% in test [7]; 94.3% in test [8]; 109% in test [9]; 107% in test [10]; 88.5% in test [11]; 99.1% in test [12]. In addition, the growth in test [13] was 97%; in [14] it was 101%; in test [15], 119%; in test [16], 112%; in [17], 104%; in [18], 104%. For the same compound, the results for the growth in test [19] and in test [20] were 117% and 96.6%, respectively.

Turning to `Brc1cccc(-c2cc(-c3ccc4c(c3)OCCO4)[nH]n2)c1`, the growth in test [1] was 35.8% [25 µM]; in test [2] it was 20.3% [25 µM]; in test [3], 33.7% [25 µM]; in [4] it was 35% [25 µM]; in test [5] it was 59% [25 µM]; in [6], 41.4% [25 µM]. Moreover, the growth was 25.7% [25 µM] in [7]; 7.77% [25 µM] (active) in test [8]; 19.5% [25 µM] in test [9]; 50.4% [25 µM] in test [10]; 31.4% [25 µM] in [11]; 20.8% [25 µM] in test [12]. Moreover, the growth was 29.7% [25 µM] in test [13]; 39.8% [25 µM] in test [14]; 58.6% [25 µM] in [15]; 39.5% [25 µM] in test [16]; 30.2% [25 µM] in test [17]; -7.07% [25 µM] (active) in [18]. For the same compound, the results for the growth in test [19] and in [20] were 30% [25 µM] and 4.14% [25 µM] (active), respectively.

Regarding `O=C(/C=C\c1cccc([N+](=O)[O-])c1)c1ccccc1`, the growth is 100% in [1]; 96.9% in [2]; 97.2% in [3]; -64.5% (active) in [4]; 68.1% in test [5]; -50.1% (active) in test [6]. Besides, the growth in [7] is 84.4%; in test [8], 91.4%; in [9] it was -23.9% (active); in test [10], 18.9%; in test [11] it was 12.7%; in [12], 0.104% (active). Also, the growth in [13] was 74.1%; in test [14], 111%; in test [15], 54.4%; in test [16], 115%; in test [17], -53% (active); in test [18] it was -83% (active). The values for the growth in test [19] and in test [20] were 86.5% and 83.6%, respectively.

Take `COc1ccc(OCC(=O)Nc2ccc(-c3nc4ccccc4s3)cc2C)cc1`: the growth is 94.1% in test [1]; 65% in test [2]; 88.8% in test [3]; 44.7% in [4]; 64.9% in test [5]; 99.4% in test [6]. The growth in [7] is 78.4%; in test [8] it was 101%; in [9] it was 89.6%; in [10] it was 55.9%; in [11], 76.1%; in test [12], 66%. Besides, the growth was 113% in [13]; 78.1% in [14]; 55% in test [15]; 99.5% in [16]; 35.2% in test [17]; 102% in test [18]. Further, the growth in [19] was 87.8%; in test [20], 85%.
